Source: PubChem BioAssay (Broad Institute)
T cruzi growth-1 – T. cruzi proliferation inhibition; hit rate 5.9% among 77,000; inhibition, % at 8.34 µM; T. cruzi beta-gal in NIH3T3, GalScreen luminescence, 90 h;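 active = mean inhibition above about 93%, with at least 55% of replicates each passing it, limit read from the data, passing the limit was not always enough; inconclusive = only one of those two conditions holds; inactive = neither condition holds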
Pf Dd2 growth – P. falciparum Dd2 growth inhibition. SYBR Green, 72 h; stronger effect = lower value. activity change, % at 10 µM. hit rate 2.3% among 94,000; in the data active = activity change below about -80%; inconclusive = no clear call, values can overlap the other calls
C diff growth – inhibitors of Clostridium difficile growth | Clostridium difficile clinical isolate growth, OD600, 24 h; stronger effect = lower value | growth activity, negative = inhibition, % at 16 µg/mL (by protocol) | hit rate 0.25% among 86,000 | AID 1259249;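 active = mean growth activity at or below -80% and every replicate also at or below -80%; inconclusive = mean at or below -80% but some replicate above -80%; inactive = mean growth activity above -80%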;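 also: 0% = DMSO wells and -100% = levofloxacin 16 µg/mL wells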
T cruzi growth-2 – blocks T. cruzi growth in NIH3T3 host cells. shares compounds with T cruzi growth-1. hit rate 72% among 5,600. T. cruzi beta-gal in NIH3T3, GalScreen luminescence, 90 h. inhibition, % at 8.35 µM;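 active = mean replicate inhibition above about 95% and at least 55% of replicates individually reaching it, limit read from the data; inconclusive = only one of the two criteria is met; inactive = neither criterion is met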
T cruzi growth-3 – Trypanosoma cruzi proliferation inhibition. shares compounds with T cruzi growth-1. T. cruzi beta-gal in NIH3T3, GalScreen luminescence, 90 h. inhibition, % at 2.09 µM. hit rate 21% among 5,600;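 active = mean inhibition above about 95%, with at least 55% of replicates also reaching it, limit read from the data; inconclusive = meets just one of the two conditions; inactive = meets neither condition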;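 also: plate controls were neutral control median for no effect and positive control median for full effect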
3T3 cytotox – NIH/3T3 (mouse) viability loss; shares compounds with T cruzi growth-1; hit rate 14% among 5,600; NIH/3T3 viability, CellTiter-Glo ATP luminescence, 90 h; AID 651742; cytotoxicity (signal decrease), % at 8.35 µM;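 active = mean signal decrease across replicates above about 35% based on untreated-well scatter, with enough replicates individually passing, limit read from the data; inconclusive = no rule stated though some were filed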;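 also: 0% = median of neutral control wells and 100% = median of positive control wells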
NIH3T3 tox 2 – NIH/3T3 (mouse) viability loss | shares compounds with T cruzi growth-1 | NIH/3T3 viability, CellTiter-Glo ATP luminescence, 90 h | inhibition, % at 24.9 µM | hit rate 56% among 5,600 | AID 651744;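 active = mean loss of cell viability signal at or above a set limit, and enough replicates individually reaching it; inconclusive = meets only the mean limit or only the replicate share; inactive = meets neither condition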;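 also: 0% = median of neutral control wells and 100% = median of positive control wells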
An asterisk follows results filed as active; u = inconclusive; x = no result given. Most compounds without a hit are left out; they make up all but 6.8% or so of the library.

SMILES	T cruzi growth-1	Pf Dd2 growth	C diff growth	T cruzi growth-2	T cruzi growth-3	3T3 cytotox	NIH3T3 tox 2
O=C(C[C@@H]1CC[C@H]2[C@@H](COC[C@@H](O)CN2C(=O)c2ccncc2)O1)NCc1ccc(-c2ccccc2)cc1	116.7*	-23.2	4.6	11.9	14.8	0.9	18.7
COc1ccccc1CNC(=O)C[C@H]1C[C@H]2c3cc(NC(=O)Nc4ccc(C(F)(F)F)cc4)ccc3O[C@H]2[C@H](CO)O1	133.8*	-61.2	6.5	107.5*	52.4	-20.5	-19.3
CO[C@H]1CN(C)C(=O)c2cc(NC(=O)NC3CCCC3)ccc2OC[C@@H](C)NC[C@@H]1C	x	0.9	8.2	x	x	x	x
COc1cccc(S(=O)(=O)N(C)C[C@@H]2Oc3cc(C#CCC(C)C)ccc3S(=O)(=O)N([C@H](C)CO)C[C@H]2C)c1	61.1	u	4.1	x	x	x	x
CCNC(=O)C[C@@H]1CC[C@H]2[C@@H](COC[C@@H](O)CN2C(=O)Nc2ccc3c(c2)OCO3)O1	26.3	-4.1	x	x	x	x	x
CC(C)NC(=O)Nc1ccc2c(c1)C(=O)N([C@H](C)CO)C[C@@H](C)[C@H](CN(C)S(=O)(=O)c1ccc(Cl)cc1)OCCCC[C@H](C)O2	71.9	-76.8	2.1	x	x	x	x
O=C(N[C@H]1CC[C@@H](CCn2cc(-c3ccccc3F)nn2)O[C@H]1CO)c1ccc2c(c1)OCO2	111.9*	-57.4	x	9.6	2.7	-2.4	21.8
Cc1ccc(S(=O)(=O)Nc2ccc3c(c2)C(=O)N([C@H](C)CO)C[C@@H](C)[C@H](CN(C)Cc2ccccc2)OCCCC[C@@H](C)O3)cc1	93.3*	-75.7	-3.7	109.1*	65.6	2.9	85.8*
C[C@H](NC(=O)C[C@H]1C=C[C@H](NC(=O)C2CCOCC2)[C@H](CO)O1)c1ccccc1	97.7*	1.7	-2.4	-12.7	-76.8	-3.4	-14.4
Cc1ccc(-c2ccc([C@H]3[C@@H](CO)N4CCCCN(C(=O)c5ccc(F)cc5)C[C@@H]34)cc2)cc1	113.3*	-13.2	49.4	108.5*	85.9	26.4	104.8*
CO[C@@H](CN(C)S(=O)(=O)c1ccc(Cl)cc1)[C@@H](C)CN(Cc1ccccc1Cl)[C@H](C)CO	u	-51.6	x	100.5*	-13.0	13.3	99.2*
O=C(NC1CCCC1)N1CCCCN2[C@H](CO)[C@@H](c3ccc(/C=C/c4ccccc4)cc3)[C@H]2C1	56.9	-29.1	1.7	x	x	x	x
CN(C)C(=O)c1cccc(-c2ccc3c(c2)[C@H]2[C@H](CCN2C(=O)c2ccc4c(c2)OCO4)[C@H](CO)N3)c1	63.7	-13.9	1.2	x	x	x	x
CC(=O)N(C)C[C@@H]1Oc2cc(-c3cccc(F)c3)ccc2S(=O)(=O)N([C@@H](C)CO)C[C@@H]1C	20.3	-9.4	-3.1	x	x	x	x
CN1C(=O)c2cc(NC(=O)c3cccs3)ccc2OC[C@H]2O[C@@H](CC(=O)NCCN3CCCCC3)CC[C@H]21	41.1	-26.8	-3.6	x	x	x	x
COc1ccc(CN(C)C[C@@H]2Oc3c(NC(=O)Nc4ccc(OC)cc4)cccc3C(=O)N([C@H](C)CO)C[C@H]2C)cc1	-8.8	-0.7	-0.6	x	x	x	x
C[C@H]1CN([C@@H](C)CO)C(=O)c2cc(NC(=O)Cc3cn(C)c4ccccc34)ccc2O[C@H]1CN(C)S(C)(=O)=O	17.3	1.6	-1.1	x	x	x	x
COc1cccc(-c2cn(CC[C@@H]3CC[C@H](NC(=O)CC4CC4)[C@@H](CO)O3)nn2)c1	4.1	4.9	-2.9	x	x	x	x
CC(=O)N1CCCCN2[C@H](CO)[C@H](c3ccc(C#Cc4ccccc4F)cc3)[C@H]2C1	30.8	-24.7	-10.0	x	x	x	x
C[C@H](CO)N1C[C@H](C)[C@@H](CN(C)C(=O)Cc2ccncc2)Oc2cc(C3=CCCC3)ccc2S1(=O)=O	96.0*	-20.2	5.7	88.3	44.1	-8.0	13.2
C[C@H]1CN([C@@H](C)CO)C(=O)c2cc(/C=C/c3ccccc3)cnc2O[C@@H]1CN(C)C(=O)C1CCCCC1	99.2*	-88.4*	-10.8	100.8*	60.9	9.3	u
O=C(C[C@@H]1C=C[C@H](NC(=O)Nc2ccccc2)[C@@H](CO)O1)NCc1cccc(F)c1	u	-0.9	-3.7	-11.6	-0.9	-36.5	-19.4
CCCC#Cc1ccc2c(c1)O[C@H](CN(C)C(=O)CC1CC1)[C@H](C)CN([C@H](C)CO)S2(=O)=O	56.6	-39.1	1.5	x	x	x	x
COCC(=O)NC[C@@H]1CC[C@@H]2[C@@H](CN2S(=O)(=O)c2ccccc2[N+](=O)[O-])O1	x	1.1	-4.7	x	x	x	x
CCCC#Cc1ccc2c(c1)O[C@@H](CN(C)C(=O)CC1CC1)[C@H](C)CN([C@H](C)CO)S2(=O)=O	112.5*	-45.4	-7.0	100.4*	-21.3	20.7	24.3*
SMILES	T cruzi growth-1	Pf Dd2 growth	C diff growth	T cruzi growth-2	T cruzi growth-3	3T3 cytotox	NIH3T3 tox 2
COc1ccc(CN(C)C[C@H]2Oc3ccc(NC(=O)Cc4cn(C)c5ccccc45)cc3CC(=O)N([C@H](C)CO)C[C@H]2C)cc1	73.8	30.7	-12.6	x	x	x	x
C[C@@H]1CN([C@H](C)CO)C(=O)c2cc(NS(=O)(=O)c3cn(C)cn3)ccc2O[C@@H]1CN(C)CC1CC1	19.8	7.6	0.4	x	x	x	x
COc1cccc(C(=O)Nc2ccc3c(c2)C(=O)N(C)C[C@@H](OC)[C@H](C)CN(CCc2ccccc2)[C@H](C)CO3)c1	100.0*	u	x	103.8*	80.1	-16.0	-15.2
O=C(C[C@H]1CC[C@@H](NS(=O)(=O)c2ccccc2)[C@@H](CO)O1)N1CCC(Cc2ccccc2)CC1	x	-12.0	-4.1	x	x	x	x
O=C(C[C@H]1C[C@@H]2c3cc(NC(=O)C4CCOCC4)ccc3O[C@@H]2[C@H](CO)O1)NCc1ccc(Oc2ccccc2)cc1	7.4	12.5	x	x	x	x	x
COCC#Cc1ccc2c(c1)O[C@H](CN(C)S(=O)(=O)c1cccc(F)c1)[C@@H](C)CN([C@H](C)CO)S2(=O)=O	u	-70.4	10.5	70.3	10.2	20.2	68.9*
C[C@@H](NC(=O)[C@H]1N[C@H]2c3ccc(-c4ccncc4)c(=O)n3C[C@H]2[C@@H]1CO)c1ccccc1	58.3	-3.2	3.9	x	x	x	x
OC[C@@H]1[C@H](c2ccc(C3=CCCCC3)cc2)[C@@H]2CN(CCC(F)(F)F)CCCCN12	u	-57.8	29.2	95.6*	105.5*	69.9*	105.6*
C[C@H]1CN([C@@H](C)CO)C(=O)c2cc(NS(=O)(=O)c3cccs3)ccc2O[C@H]1CN(C)Cc1ccc(C(=O)Nc2ccccc2N)cc1	x	-49.4	5.1	x	x	x	x
COc1cccc(-c2ccc([C@H]3[C@@H](C#N)N(C(=O)c4ccccn4)[C@@H]3CO)cc2)c1	80.7	-22.6	-0.7	x	x	x	x
COc1ccc(S(=O)(=O)N(C)C[C@@H]2Oc3ccc(NC(=O)Nc4cccc5ccccc45)cc3CC(=O)N([C@@H](C)CO)C[C@@H]2C)cc1	-4.3	-42.5	5.9	x	x	x	x
